The source of these data is PubChem BioAssay (EPA / NIEHS).

Activity calls are given as the source filed them. The calls were made as follows: active = hit-call score of the fitted dose curve at least 0.9, where 1 is the maximum; inactive = score below 0.9.

The AC50 is the concentration at which the activity in the assay is half-maximal.

Read-out in this experiment: Bcl-2 (BID) gene, BID (gene 637)
The experiment is described as follows: LTEA_HepaRG_BID: Life Technologies and Expression Analysis (LTEA) Assay for Bcl-2 (BID) gene using HepaRG (AID 2283476). Particulars: mRNA level, 48 h; actives raise or lower the signal. Here is the method:
LTEA_HepaRG is a cell based, multiplexed-readout assay that uses HepaRG, a human liver cell line, with measurements taken at 48 hours after chemical dosing on a 96-well plate.LTEA_HepaRG_BID is one of 102 assay component(s) measured in the LTEA HepaRG cell culture assay. It is a marker of Cell proliferation, survival, death.Data from the assay component LTEA_HepaRG_BID was analyzed into 1 endpoint. This assay endpoint, LTEA_HepaRG_BID, was analyzed with bidirectional fitting relative to DMSO as the negative control and baseline of activity. Using a type of inducible reporter, measures of mRNA induction for gain or loss-of-signal activity can be used to understand regulation of transcription factor activity. To generalize the intended target to other relatable targets, this assay endpoint is annotated to the cell cycle intended target family, where the subfamily is Cell proliferation, survival, death.
A total of 1060 chemcials from the ToxCast library were tested in eight-point concentration-response experiments. Cell culture and cytotoxicity assays were conducted at Thermo Fisher Scientific's Custom Services facility (Madison, WI). A single lot of human HepaRG cells (Thermo Fisher Scientific, Frederick, MD) was used for the cell culture experiments. 96-well format collagen type I coated plates of human HepaRG cells were prepared using established methods. Briefly, cryopreserved HepaRG cells were thawed, plated at a density of approximately 100,000 cells/well in HepaRG Thaw, Plate, and General Purpose media (HPRG770, Thermo Fisher Scientific), and incubated for 48 hours. 0.5% DMSO was selected as vehicle control to balance the requisite need of DMSO in HepaRG cultures to maintain differentiation (for example, baseline metabolism, proportions of hepatocytes vs. cholangiocytes), while enabling further hepatic receptor pathway activation (for example, PXR and CAR) in response to chemical exposure. 48 hours after plating, the culture medium was replaced with HepaRG Serum-Free Incudtion Media. Cells were exposed to each test chemical in duplicate and maintained in CO2 incubators for another 48 hours. Chemical plates were thawed to room temperature and 200x concentrations of treatment groups were prepared. 8-point conentration-reponse curves were made with the highest exposure at 100 uM, followed by half-log dilutions, all in 0.5% DMSO. Each test plate contained variouse controls, induction positive controls (1mM phenobarbital), cytotoxicity positive controls ([…] aflatoxin B1), vehicle controls (0.5% DMSO), and total lysis controls (0.5% DMSO). Cell morphology images were taken using an Essen IncuCyte FLR automated microscope, with six 96-well plates imaged in about 24 minutes. Images were captured and exported and JPEG files. Spent culture media was transfered to black-well plates for the LDH assay, and remaining media was sorted at -80 C for later use. Cells were treated with RLT buffer and frozen until shipped for gene expression analysis. Total RNA was isolated from the cell suspension in 75 uL of Buffer RLT (Qiagen, Germantown, MD 20874) by Quintiles/Expression Analysis (Durham, NC) using a custom isolation procedure. Total RNA from each plate well was transferred to a preamplification plate. Fluidigm's 96.96 Dynamic ArrayTM (Fluidigm, Amsterdam, the Netherlands) technology was used for gene expression analyses by quantitative reverse transcription polymerase chain reaction (qRT-PCR, performed by Quintiles/Expression Analysis, Durham, NC)89. Standard TaqManTM Assays (Applied Biosystems/ThermoFisher Scientific, Foster City, CA) were used to assess the expression of 93 genes selected based on their selectivity and sensitivity to important hepatic receptors known to be modulated by environmental chemicals; importance in human hepatocyte functionality; and hepatotoxicity. […]
As for `c1ccc2[nH]c(-c3cscn3)nc2c1`, the result was inactive.
Still for that read-out and setting: then `CCOC(=O)C(C)Oc1ccc(Oc2cnc3cc(Cl)ccc3n2)cc1` (stereo not given), with “inactive”; and `CC(C)(c1ccc(O)cc1)c1ccc(O)cc1`, with “inactive”.
The same measure, in the same setting: then `CCCCC(CC)COC(=O)c1ccccc1C(=O)O` (stereo not given), with “inactive”; and `c1ccc(Nc2ccccc2)cc1`, with “inactive”; and `C#CCOC(=O)[C@@H](C)Oc1ccc(Oc2ncc(Cl)cc2F)cc1`, with “inactive”.
Same read-out and setting: next, `CN(C)C(=O)Nc1ccc(Cl)c(Cl)c1`: “inactive”.
For `CCOC(=O)c1ccc(O)cc1`, the call was inactive.
On the same count and under the same terms, next, `CC(=O)[C@H]1CC[C@H]2[C@@H]3CCC4=CC(=O)CC[C@]4(C)[C@H]3CC[C@]12C`: “inactive”; `O=C(c1ccc(O)cc1O)c1ccc(O)cc1O`: “inactive”.
On the same count and under the same terms, then `CCN(CC)C(=O)c1cccc(C)c1`, with “inactive”; and `CCCOC(=O)c1ccc(C(=O)OCCC)nc1`, with “inactive”; and `COC(=O)c1ccccc1C(=O)O`, with “inactive”.
Consider `C[C@]12CC[C@@H]3c4ccc(O)cc4C[C@@H](CCCCCCCCCS(=O)CCCC(F)(F)C(F)(F)F)[C@H]3[C@@H]1CC[C@@H]2O` (stereo not given in full), for which the AC50 was 68.2 nM (active).
For the molecule `C#C[C@]1(O)CC[C@H]2[C@@H]3CCC4=CC(=O)CC[C@@H]4[C@H]3CC[C@@]21CC`, the call was inactive.
Same read-out and setting: next, `C=CCOC(Cn1ccnc1)c1ccc(Cl)cc1Cl` (stereo not given): “inactive”; `CC(C)(C)[C@@H](O)[C@@H](Cc1ccc(Cl)cc1)n1cncn1`: “inactive”; `CCNc1nc(N)nc(Cl)n1`: “inactive”.
Same read-out and setting: then `CCCOC(=O)NCCCN(C)C`, with “inactive”; and `CCCCOC(=O)C(C)Oc1ccc(Oc2ccc(C(F)(F)F)cn2)cc1` (stereo not given), with “inactive”.
As for `S=C([S-])NCCNC(=S)[S-].[Mn+2]`, the molecule was called inactive.
Consider `CC1(C)C(C=C(Cl)Cl)C1C(=O)OCc1cccc(Oc2ccccc2)c1` (stereo not given), for which the molecule was classed as inactive.
Take `CCCN(CCC)c1c([N+](=O)[O-])cc(C(F)(F)F)c(N)c1[N+](=O)[O-]`: the molecule was classed as inactive.
Still for that read-out and setting: next, `CCOC(=O)NCCOc1ccc(Oc2ccccc2)cc1`: “inactive”.
Consider `CC(C)CCCCCCc1ccc(O)cc1`, for which the outcome was inactive.
Turning to `COCCO`, the outcome was inactive.
Turning to `C[C@]12C[C@H](O)[C@H]3[C@@H](CCC4=CC(=O)CC[C@@]43C)[C@@H]1CC[C@@H]2C(=O)CO`, the result was inactive.
Consider `CCCN(CCC)C(=O)SCC`, for which the molecule was called inactive.
On the same count and under the same terms, next, `CSC(=O)c1cccc2nnsc12`: “inactive”.
Same read-out and setting: then `Cc1nn(C)c(Oc2ccccc2)c1C=NOCc1ccc(C(=O)OC(C)(C)C)cc1`, with “inactive”; and `O=C(c1ccccc1)C1CCCCC1`, with “inactive”; and `CCCCCCC(C)OC(=O)COc1nc(F)c(Cl)c(N)c1Cl` (stereo not given), with “inactive”.
Still for that read-out and setting: next, `OB(O)O`: “inactive”.
For `CCCCCOC(=O)COc1cc(N2C(=O)C3=C(CCCC3)C2=O)c(F)cc1Cl`, the result was inactive.
The same measure, in the same setting: next, `O=C(O)C1(C(=O)Nc2ccc(Cl)cc2Cl)CC1`: “inactive”; `CCCCC(CC)CN1C(=O)C2C3C=CC(C3)C2C1=O` (stereo not given): “inactive”.
The same measure, in the same setting: then `COc1c(Cl)ccc(Cl)c1C(=O)O`, with “inactive”; and `CCOC(=O)COc1cc(-n2ncc(C(F)(F)F)c(C)c2=O)c(F)cc1Cl`, with “inactive”; and `CCCCOC(=O)[C@@H](C)Oc1ccc(Oc2ccc(C(F)(F)F)cn2)cc1`, with “inactive”.
On the same count and under the same terms, then `COC(=O)CSc1cc(N=c2sc(=O)n3n2CCCC3)c(F)cc1Cl`, with “inactive”.
